{
  "source": "PubChem BioAssay (EPA / NIEHS)",
  "note": "Records with an inconclusive call do not appear. Activity calls are given as the source filed them. Rule for the calls: active = hit-call score of the fitted dose curve at least 0.9, where 1 is the maximum; inconclusive = response in the unintended direction; inactive = score below 0.9.",
  "data": [
    {"target": "human Phosphodiesterase 10 (PDE10), PDE10A (gene 10846) (UniProt Q9Y233)", "sequence (Q9Y233 whole entry, looked up)": "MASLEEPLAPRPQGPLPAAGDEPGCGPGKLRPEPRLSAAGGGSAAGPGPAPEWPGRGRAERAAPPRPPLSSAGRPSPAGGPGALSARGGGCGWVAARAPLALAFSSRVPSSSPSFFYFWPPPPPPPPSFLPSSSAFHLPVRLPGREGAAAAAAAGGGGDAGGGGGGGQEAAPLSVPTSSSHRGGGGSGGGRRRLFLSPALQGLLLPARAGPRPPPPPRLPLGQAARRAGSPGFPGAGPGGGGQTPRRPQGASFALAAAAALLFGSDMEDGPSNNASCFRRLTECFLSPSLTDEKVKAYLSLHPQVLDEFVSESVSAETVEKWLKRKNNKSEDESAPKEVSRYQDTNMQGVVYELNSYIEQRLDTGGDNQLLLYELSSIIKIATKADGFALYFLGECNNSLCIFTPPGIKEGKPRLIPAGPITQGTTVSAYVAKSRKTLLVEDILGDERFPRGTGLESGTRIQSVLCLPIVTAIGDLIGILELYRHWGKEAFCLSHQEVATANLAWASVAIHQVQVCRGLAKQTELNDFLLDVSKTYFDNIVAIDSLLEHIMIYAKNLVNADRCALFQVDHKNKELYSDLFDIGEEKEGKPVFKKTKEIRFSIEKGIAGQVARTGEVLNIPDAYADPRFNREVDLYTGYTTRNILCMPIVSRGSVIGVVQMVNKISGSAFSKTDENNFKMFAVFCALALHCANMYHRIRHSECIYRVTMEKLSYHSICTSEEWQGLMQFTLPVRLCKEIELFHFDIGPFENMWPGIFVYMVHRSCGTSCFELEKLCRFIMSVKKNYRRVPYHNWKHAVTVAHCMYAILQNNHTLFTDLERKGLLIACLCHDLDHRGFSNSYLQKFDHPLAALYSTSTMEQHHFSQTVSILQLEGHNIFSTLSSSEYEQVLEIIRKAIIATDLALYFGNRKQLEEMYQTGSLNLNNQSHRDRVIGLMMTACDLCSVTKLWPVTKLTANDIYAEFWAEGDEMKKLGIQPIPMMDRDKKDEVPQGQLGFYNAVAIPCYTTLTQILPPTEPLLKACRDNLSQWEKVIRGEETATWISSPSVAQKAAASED", "assay": "NVS_ENZ_hPDE10: NovaScreen (NVS) Enzymatic Assay for human Phosphodiesterase 10 (PDE10) (AID 2283195)", "procedure,_shortened": "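Fluorescence/mobility-shift readout of PDE10A enzyme activity, taken 1 h post-dosing. Primary screen in duplicate at 25 uM; actives (e.g. ≥30% inhibition) retested as singleton concentration-response, top concentration 50 uM.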", "values": [
      {"smiles": "CCCCOCCOCCOC(C)=O", "outcome": "inactive"},
      {"smiles": "CC=C(C)C=CC=C(C)C", "outcome": "inactive"},
      {"smiles": "CCCSSCCC", "outcome": "inactive"}
    ]}
  ]
}
